{"source": "paper PMC6602471", "note": "Over roughly 1,300 sequences, “log fluorescence intensity” has its median near 8.3; the highest 2% begin near 12. The sample holds the highest values, similar sequences and a random draw of the others, so the mix is not that of the screen."}
{"biological_target": "T1, ETS1 (Homo sapiens, UniProt P14921 1-441)", "T1 sequence": "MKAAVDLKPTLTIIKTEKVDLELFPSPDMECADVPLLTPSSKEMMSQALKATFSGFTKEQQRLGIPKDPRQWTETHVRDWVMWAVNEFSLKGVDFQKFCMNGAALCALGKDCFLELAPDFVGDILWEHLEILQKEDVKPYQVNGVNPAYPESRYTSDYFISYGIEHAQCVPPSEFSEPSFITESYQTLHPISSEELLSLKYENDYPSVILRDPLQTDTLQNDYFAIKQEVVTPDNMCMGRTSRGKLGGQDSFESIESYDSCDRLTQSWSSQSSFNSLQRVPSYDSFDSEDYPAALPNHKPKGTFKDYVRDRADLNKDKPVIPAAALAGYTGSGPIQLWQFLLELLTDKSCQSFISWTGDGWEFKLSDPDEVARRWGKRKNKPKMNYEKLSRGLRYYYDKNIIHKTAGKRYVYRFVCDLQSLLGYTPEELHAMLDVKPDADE", "experiment": "custom PBM; custom protein-binding microarray; buffer, salt, pH and temperature not stated; high values mean tight binding", "details": "dsDNA, one strand shown"}
{"sequence": "AGAAAAAGGCCCAGGGTAACACCGGAAGTGGGCTTAGTCTTGATTCGCTTGACGCTGCTG", "binding signal": "11.9 log fluorescence intensity"}
{"sequence": "TGAAAAAGGCCCAGGGTAACACCGGAAGTGGGCTTAGTCTTGATTCGCTTGACGCTGCTG", "binding signal": "11.8 log fluorescence intensity"}
{"sequence": "GGAAAAAGGCCCAGGGTATCACCGGAAGTGGGCTTAGTCTTGATTCGCTTGACGCTGCTG", "binding signal": "11.4 log fluorescence intensity"}
{"sequence": "GCTGCTGCGGTGCATACCCCACCGGATGTAACCCCGGTCTTGATTCGCTTGACGCTGCTG", "binding signal": "10 log fluorescence intensity"}
{"sequence": "GGAAAAAGGCCCAGGGTCACACCGGAAGTGGGCTTAGTCTTGATTCGCTTGACGCTGCTG", "binding signal": "11.9 log fluorescence intensity"}
{"sequence": "GGAAAAAGGCCCAGGGAAACACCGGAAGTGGGCTTAGTCTTGATTCGCTTGACGCTGCTG", "binding signal": "12.3 log fluorescence intensity"}
{"sequence": "TACTGACTTATAGATGCGAATGCACATGAATAGACCGTCTTGATTCGCTTGACGCTGCTG", "binding signal": "8.45 log fluorescence intensity"}
{"sequence": "CGGAAGAGTCGTAAACGTCGGATATCCGGTTCTTCTGTCTTGATTCGCTTGACGCTGCTG", "binding signal": "11.8 log fluorescence intensity"}
{"sequence": "GGATAAAGGCCCAGGGTAACACCGGAAGTGGGCTTAGTCTTGATTCGCTTGACGCTGCTG", "binding signal": "11.9 log fluorescence intensity"}
{"sequence": "CGGAAGTGTCGTAAACGTCGGATATCCGGTTCGTCTGTCTTGATTCGCTTGACGCTGCTG", "binding signal": "11.9 log fluorescence intensity"}
{"sequence": "GGAAAAAGGCCCAGGTTAACACCGGAAGTGGGCTTAGTCTTGATTCGCTTGACGCTGCTG", "binding signal": "12 log fluorescence intensity"}
{"sequence": "CGGAAGTGTCGTAAACGTCGGAAATCCGGTTCTTCTGTCTTGATTCGCTTGACGCTGCTG", "binding signal": "9.71 log fluorescence intensity"}
{"sequence": "TCCGGCTACCAGCTCCACCCACTTCCGGCCTTGTAGGTCTTGATTCGCTTGACGCTGCTG", "binding signal": "13.1 log fluorescence intensity"}
{"sequence": "CGGAAGTGTCGTAAACGACGGATATCCGGTTCTTCTGTCTTGATTCGCTTGACGCTGCTG", "binding signal": "12.4 log fluorescence intensity"}
{"sequence": "GGAAAAAGGCCCAGGGTAACACGGGAAGTGGGCTTAGTCTTGATTCGCTTGACGCTGCTG", "binding signal": "8.49 log fluorescence intensity"}
{"sequence": "TACTGACTTATATATGGGAATGCACATGAATAGACCGTCTTGATTCGCTTGACGCTGCTG", "binding signal": "8.32 log fluorescence intensity"}
{"sequence": "AATTAATTTCTGCCCTTATTCGCACGTGCCATAACAGTCTTGATTCGCTTGACGCTGCTG", "binding signal": "8.33 log fluorescence intensity"}
{"sequence": "GGAAAAGGGCCCAGGGTAACACCGGAAGTGGGCTTAGTCTTGATTCGCTTGACGCTGCTG", "binding signal": "11.8 log fluorescence intensity"}
{"sequence": "CGGAAGTGTCGTAAACGTCGGATATCCGGTTCTTCTGTCTTGATTCGCTTGACGCTGCTG", "binding signal": "11.9 log fluorescence intensity"}
{"sequence": "GCTGCTGCGGTGCATACCCCACCGGAAGTGACCCCGGTCTTGATTCGCTTGACGCTGCTG", "binding signal": "11 log fluorescence intensity"}
{"sequence": "GGAAAAAGGCCGAGGGTAACACCGGAAGTGGGCTTAGTCTTGATTCGCTTGACGCTGCTG", "binding signal": "12 log fluorescence intensity"}
{"sequence": "GATTAATTTCTGCCCTTATTCGCACGTGCCGTAACAGTCTTGATTCGCTTGACGCTGCTG", "binding signal": "8.34 log fluorescence intensity"}
{"sequence": "CTGGGACTTGACCCAACTCTGCCACGTGGGTCGCTTGTCTTGATTCGCTTGACGCTGCTG", "binding signal": "8.36 log fluorescence intensity"}
